# Results as given in paper PMC4336329 (PLoS ONE, 2015).
# About 2,200 (0.71%) of roughly 310,000 compounds showed an effect of 50% or more. The effect is printed as a negative number. The full list was thinned out, with strong results kept by preference.
# Biological target: human ether-à-go-go-related gene (hERG) potassium channel (human, UniProt Q12809)
# Experiment: primary screen, population patch clamp on CHO cells stably expressing hERG; higher = less effect of the substance
# Chain of human ether-à-go-go-related gene (hERG) potassium channel (Q12809 whole entry, looked up): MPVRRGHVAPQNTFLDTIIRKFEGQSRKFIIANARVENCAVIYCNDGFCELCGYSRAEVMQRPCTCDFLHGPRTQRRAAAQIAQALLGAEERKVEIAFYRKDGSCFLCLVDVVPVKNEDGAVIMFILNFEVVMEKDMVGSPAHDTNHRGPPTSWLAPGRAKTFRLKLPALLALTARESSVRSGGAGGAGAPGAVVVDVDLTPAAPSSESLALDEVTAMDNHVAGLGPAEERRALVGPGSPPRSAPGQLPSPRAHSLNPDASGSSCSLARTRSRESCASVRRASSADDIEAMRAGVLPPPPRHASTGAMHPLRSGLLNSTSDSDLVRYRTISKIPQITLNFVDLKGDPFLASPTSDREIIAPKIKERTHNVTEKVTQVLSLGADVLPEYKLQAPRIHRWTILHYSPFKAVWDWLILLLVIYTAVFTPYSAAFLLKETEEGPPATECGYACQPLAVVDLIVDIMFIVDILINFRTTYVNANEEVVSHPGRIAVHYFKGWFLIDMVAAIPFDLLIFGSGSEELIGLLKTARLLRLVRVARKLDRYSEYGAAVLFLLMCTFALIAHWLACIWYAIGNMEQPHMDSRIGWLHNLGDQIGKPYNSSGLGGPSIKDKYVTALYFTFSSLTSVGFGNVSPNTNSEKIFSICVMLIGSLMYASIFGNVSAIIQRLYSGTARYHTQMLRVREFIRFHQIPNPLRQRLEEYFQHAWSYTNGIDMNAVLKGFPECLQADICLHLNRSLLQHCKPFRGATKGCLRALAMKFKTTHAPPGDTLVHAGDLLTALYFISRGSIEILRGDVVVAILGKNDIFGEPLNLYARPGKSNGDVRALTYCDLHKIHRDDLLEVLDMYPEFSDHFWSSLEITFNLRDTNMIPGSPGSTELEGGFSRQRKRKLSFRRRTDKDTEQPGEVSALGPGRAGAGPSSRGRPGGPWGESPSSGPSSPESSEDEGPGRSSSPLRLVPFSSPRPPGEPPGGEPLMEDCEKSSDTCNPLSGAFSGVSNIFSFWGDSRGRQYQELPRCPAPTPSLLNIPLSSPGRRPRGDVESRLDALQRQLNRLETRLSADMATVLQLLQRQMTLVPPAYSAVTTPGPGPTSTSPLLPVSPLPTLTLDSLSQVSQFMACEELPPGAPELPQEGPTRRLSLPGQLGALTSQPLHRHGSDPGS
row,SMILES,"hERG current change (%, negative = inhibition) at 1uM"
1,COc1ccc(NC(=O)CN2CCC(C(N)=O)CC2)cc1,2.62%
2,CCCN1Cc2cccc(C(=O)NCc3ccc(C)cc3)c2C1=O,-4.32%
3,O=C(O)c1cc(-c2ccc(N3CCOCC3)cc2)nn1-c1ccc(F)cc1F,12.7%
4,CCCN(CCC)CCCNC(=O)c1cn(CC)c2ccc(S(=O)(=O)N(C)C3CCCCC3)cc2c1=O,-46.1%
5,COc1ccc2oc(=O)cc(CN3CCN(Cc4ccc(OC)c(OC)c4OC)CC3)c2c1,-2.05%
6,CCN(CC)S(=O)(=O)c1ccc(N2CCOCC2)c(NS(=O)(=O)c2cc(C(C)(C)C)ccc2C)c1,6.68%
7,Cc1cc(C)nc(N2CCC(CNC(=O)CCc3ccccc3)CC2)n1,20.4%
8,COCCn1nnnc1C(c1ccc(OC)c(OC)c1)N1CCN(c2nc3ccccc3s2)CC1 (stereo not drawn),2.83%
9,CCN(C(=O)c1ccc2c(OC)n(CC)nc2c1)c1ccc(OC)cc1,0.888%
10,O=C(Nc1c(F)c(F)c(F)c(F)c1F)C1CCCCC1,5.93%
11,O=C(CNc1ccc(F)cc1)N/N=C/c1c(O)ccc2ccccc12,6.94%
12,Cc1nnsc1C(=O)N1CCN(c2ccc(C#N)cn2)CC1,3.48%
13,CN1CCN(c2ccccc2NC(=O)c2ccc(-c3cccc([N+](=O)[O-])c3)o2)CC1,-0.213%
14,O=C(NCCCNC(=O)c1ccc(-c2cccc(Cl)c2)o1)c1cnccn1,-12.5%
15,COc1ccc(C(=O)N/C(=C\c2ccccc2)C(=O)NC(CC(C)C)C(=O)O)cc1 (stereo not drawn),21.4%
16,Cc1ccc(NC(=O)CSc2nnc(-c3cccnc3)n2CCN2CCCCC2)cc1,-53.7%
17,CC(=O)c1ccc2c(c1)OCCOCCOCCOCCOCCO2,-11.8%
18,Cc1ccc(Nc2nc(N)nc(CN3CCc4ccccc4C3)n2)cc1,-31.5%
19,CCOC(=O)N1CCN(c2cc(=O)n(-c3ccc(C)cc3)c(=O)[nH]2)CC1,-8.88%
20,CCCC/C(O)=C/c1nc2ccccc2[nH]c1=O,1.79%
21,N#Cc1ncc(-c2ccc3c(c2)OCCOCCOCCOCCOCCO3)nc1C#N,-84.8%
22,CCCCCCn1c(N2CCN(c3ccccc3)CC2)nc2c1c(=O)[nH]c(=O)n2C,-20.5%

row,SMILES,"hERG current change (%, negative = inhibition) at 1uM"
1,Cc1cc(O)c(C(C)C)cc1NS(=O)(=O)c1ccccc1,10.4%
2,Fc1ccc(N2CCN(C3=Nc4cccc5cccc3c45)CC2)cc1,-69.4%
3,O=C(c1ccccc1F)N1CCN(c2ccc([N+](=O)[O-])c3ncccc23)CC1,-38.7%
4,COc1ccc(COc2ccc(S(=O)(=O)N3CCCC3)cc2C(N)=O)cc1F,17.7%
5,Cc1ccccc1Nc1nc2nonc2nc1N1CCOCC1,6.45%
6,Nc1nc(CN2CCN(Cc3ccccc3)CC2)nc(Nc2ccc3c(c2)OCCO3)n1,-52.3%
7,CCN(CC)c1ccc(/C=N/NC(=S)NC)c(O)c1,4.81%
8,COc1ccc(CCNC(=O)c2cc(C)oc2C)cc1,10.3%
9,CN(C)c1ccc(/C=N/NC(=O)c2ccn(C)n2)cc1,9.92%
10,COCCN=C1Sc2nc3cc(C)c(C)cc3cc2CN1Cc1cccs1,8.08%
11,CCn1ccnc1CN1CCCC(C(=O)c2cccc(C(F)(F)F)c2)C1 (stereo not drawn),1.55%
12,CCOC(=O)CSc1nc2sc(C(=O)O)c(C)c2c(=O)[nH]1,9.03%
13,O=C(c1cc2cc(F)ccc2[nH]1)N(Cc1cccnc1)CC1CCCN(C2CCCCC2)C1 (stereo not drawn),-81%
14,COc1ccc(CCN2C(=O)CSC2=S)cc1OC,11.5%
15,Cc1cccc(NS(=O)(=O)c2cccs2)n1,17.6%
16,O=C(OCC(=O)N1CCCC1=O)c1ccc(F)c(S(=O)(=O)N2CCOCC2)c1,-4.67%
17,COc1ccc(C)cc1S(=O)(=O)NCC(c1ccc2c(c1)OCO2)N1CCN(C)CC1 (stereo not drawn),-54.9%
18,CCCCCCN1C=CC=C/C1=C\C=C(C#N)C#N,-69.9%
19,O=C(NCC1CCCO1)C(c1ccncc1)N(Cc1ccc(F)cc1)C(=O)CN1C(=O)c2ccccc2S1(=O)=O (stereo not drawn),-51.2%
20,CCOc1ccccc1CN1C(=O)NC(C)(c2ccccc2)C1=O (stereo not drawn),-0.418%
21,COc1cc(S(=O)(=O)NCC2OCCc3ccccc32)ccc1-n1cnnn1 (stereo not drawn),-7.28%
22,COc1ccccc1NS(=O)(=O)c1cccc(C(=O)NCC(c2ccc(F)cc2)N2CCOCC2)c1 (stereo not drawn),-2.64%

row,SMILES,"hERG current change (%, negative = inhibition) at 1uM"
1,OCCOc1ccc(CN2CCN(CCCc3ccccc3)C(CCO)C2)cc1 (stereo not drawn),-19.8%
2,Cc1ccccc1NC(=S)N1CCCN(Cc2ccc(F)cc2)C1,8.61%
3,CCOc1ccc(NC(=O)CN(C)C(=O)c2ccc(-c3ccc(C(C)=O)cc3)o2)cc1OCC,10.5%
4,N#C/C(=C\c1ccc(OCCN2CCOCC2)cc1)C(=O)Nc1ccccc1F,12.6%
5,CCOC(=O)c1c(NC(=S)Nc2ccc(OCC)cc2)sc2c1CCN(C)C2,-11%
6,COc1ccc(Nc2c3c(nc4ccccc24)CCC3)cc1.Cl,-14.5%
7,Cc1ccc(-c2nc(CS(=O)CC(=O)NCCN3CCCCCC3)c(C)o2)cc1 (stereo not drawn),15.5%
8,O=C(NCCCn1ccnc1)/C(=C/c1ccc(F)cc1)NC(=O)c1ccccc1,-72.2%
9,Cc1ccccc1N1CCN(C2CCCN(C(=O)c3cc(CC(C)C)nn3C)C2)CC1 (stereo not drawn),5.95%
10,C/C(=N/NC(=O)Cc1ccccc1)c1ccc(C)s1,11.5%
11,CC(=O)c1ccc(OCC(O)CN2CCN(c3ccc(F)cc3)CC2)cc1.Cl (stereo not drawn),-64.9%
12,CCN1CCN(c2ccc(NC(=O)c3ccc4c(c3)OCO4)cc2)CC1,-16.7%
13,CC(C)CNC(=O)CSc1nnc(-c2ccccn2)n1Cc1ccccc1,7.89%
14,CC(=O)c1ccc(N2CCN(C(=O)C3CCCN3S(=O)(=O)c3cccc4nsnc34)CC2)cc1 (stereo not drawn),14.6%
15,COc1ccc2nc(C)cc(Nc3ccc(N4CCOCC4)cc3)c2c1.Cl,-25.1%
16,CCOC(=O)N1CCC(N2CCCC(C(=O)c3cc(F)ccc3OC)C2)CC1 (stereo not drawn),-52.2%
17,CN1/C(=C/C=C(C#N)C#N)C(C)(C)c2ccccc21,10.9%
18,O=C(O)C(=O)O.O=C(c1ccc([N+](=O)[O-])cc1)N1CCN(Cc2ccccc2[N+](=O)[O-])CC1,-70.1%
19,O=c1nc2ccccc2c2n1CC(CN1CCN(c3cccc(Cl)c3)CC1)N2 (stereo not drawn),-38.9%
20,C=CCn1c(SCC(=O)N2CCN(c3ccc(F)cc3)CC2)nnc1-c1cccs1,-52.4%
21,COCCCNC(=O)c1cc(C)nc2ccc(F)cc12,-1.73%
22,Cn1c(=O)c2c(nc(SCCN3CCCCC3)n2Cc2ccc(Cl)cc2)n(C)c1=O,-48.9%
